# In PubChem BioAssay (NCATS):
# Records with an inconclusive call do not appear. Entries that show only a call come without a potency. The source made the active and inactive calls. Unless noted, calls follow the shape of the dose curve; as a rule, active = well fitted curve in the direction sought with a large enough effect; inconclusive = small, poorly fitted or top-dose-only effect, or another doubt; inactive = no such curve, though single readings can be large; an effect the other way counts as inactive or inconclusive.
# Tests used:
# [1] = Stat Signaling Pathway (AID 446; active = well fitted curve in either direction with a large enough effect, not every such curve was filed as active;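 also: ME-180 cervical cancer cells given 40 pM IL-6 alongside compound; SIE-controlled beta-lactamase reporter measured as 460/530 nm FRET emission ratio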)
# Procedure, shortened: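 Emission at 460 and 530 nm (excitation 405 nm) reports SIE-controlled beta-lactamase in ME-180 cells. Cells received compound with 40 pM IL-6 for 5 hrs at 37 C; data scaled between 300 pM IL-6 and 125 nM JAK-inhibitor controls.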
# [2] = biological target: Glucocorticoid receptor (Homo sapiens) (UniProt P04150); experiment: GR-GFP Redistribution (AID 450;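 active = compounds whose dose series gives a full or clear partial fitted curve of increased nuclear translocation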; also: potency is read from the fitted curve at half-maximal effect); settings: U2OS GR-GFP nuclear translocation, laser cytometry, 2 h
# [3] = biological target: Glucocorticoid receptor (Homo sapiens) (UniProt P04150); experiment: GR-EFC Redistribution (AID 451; calls by dose curve; also: potency is read from the fitted curve at half-maximal effect); settings: CHO-K1 GR-EFC translocation, beta-gal luminescence, 2 h
# Procedure, shortened: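 CHO-K1 cells expressing nuclear EA and GR-ED fragments of b-gal; compounds titrated up to 46 uM final, 2 h at 37 C. GR nuclear translocation read as complemented b-gal luminescence after 1 h RT detection.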
# [4] = biological target: Mitogen-activated protein kinase 10 (Mus musculus) (UniProt Q61831); experiment: JNK3 AlphaScreen Assay (AID 530; active = well fitted curve in either direction with a large enough effect, not every such curve was filed as active;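 also: kinase came from lysate of stimulated human HepG2 cells; signal reports phosphorylation of biotinylated GST-cJun 1-79 at Ser73 with 10 µM ATP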)
# Procedure, shortened: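 HepG2 lysate (IL-1b/TNFa pre-activated) + biotin-GST-cJun 1-79 + anti-pSer73 cJun; cpd titration, 15 min RT; ATP 10 uM start; Tris pH 7.6, MgCl2, DTT, vanadate; beads in EDTA buffer; AlphaScreen.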
# [5] = biological target: 3',5'-cyclic-AMP phosphodiesterase 4B (Homo sapiens) (UniProt Q07343); experiment: qHTS Assay for Inhibitors of PDE-IV (AID 607; active = well fitted activation curve with a large enough effect in the main read-out, with a control signal flat, not every such curve was filed as active)
# Procedure, shortened: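 The readout is membrane depolarisation from a cAMP-sensing CNG channel, detected with a potential dye at ex 535/em 590. Cells were HEK293-derived (endogenous PDE-IV) at 1000 cells/well, titrated up to 22.9 uM final.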
# [6] = qHTS Assay for Lipid Storage Modulators (AID 1519; calls by dose curve); settings: Drosophila S3 cells, BODIPY lipid droplet/cell ratio, laser cytometry, cells loaded with oleic acid
# Procedure, shortened: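 Cells seeded at 5,000 per well were treated with compounds over a concentration series and loaded with oleic acid (400 uM, as added). Lipid droplet fluorescence (488 nm excitation, 500-530 nm channel) was read by laser-scanning cytometry and normalized to 20 uM Triacsin C.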
# [7] = biological target: Ubiquitin carboxyl-terminal hydrolase 1 (Homo sapiens) (UniProt O94782); experiment: Inhibitors of USP1/UAF1: Pilot qHTS (AID 504865);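 also: rhodamine fluorescence freed from ubiquitin-rhodamine substrate followed over time; top concentration of the series differs between compounds; nearly all actives have a fitted effect of over 35% in size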
# Procedure, shortened: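 Enzyme-free wells gave the negative control, while test wells held 1nM USP1/UAF1 preincubated with compound for 15 min at room temperature. Ub-Rho at 150nM final started the reaction, and fluorescence at 480/540 nm was recorded kinetically.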
# [8] = qHTS profiling for inhibitors of Plasmodium falciparum proliferation (AID 504749); also: potency is read from the fitted curve at half-maximal effect; as to all read-outs here: nearly all actives have a fitted effect of over 60% in size; settings: P. falciparum in erythrocytes, SYBR Green DNA, 72 h; for activity, negative = inhibition: at 12.8 µM (top of the series)
# Procedure, shortened: (§1)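 SYBR Green fluorescence (ex 485 nm, em 535 nm) reports parasite DNA after 72 h compound exposure of infected red cells at 0.3% parasitemia, 2.5% hematocrit; signal normalized to 0.29 uM artemisinin and vehicle wells.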
# CP192 = experiment: as above; settings: P. falciparum in erythrocytes, SYBR Green DNA, 72 h; series mostly up to 12.8 µM
# Procedure, shortened: as §1
# CP262 = experiment: as above; settings: P. falciparum in erythrocytes, SYBR Green DNA, 72 h; series mostly up to 12.8 µM
# Procedure, shortened: as §1
# CP269 = experiment: as above; settings: P. falciparum in erythrocytes, SYBR Green DNA, 72 h; series mostly up to 12.8 µM
# Procedure, shortened: as §1
# CP315 = experiment: as above; settings: P. falciparum in erythrocytes, SYBR Green DNA, 72 h; series mostly up to 12.8 µM
# Procedure, shortened: as §1
# CP325 = experiment: as above; settings: P. falciparum in erythrocytes, SYBR Green DNA, 72 h; series mostly up to 12.8 µM
# Procedure, shortened: as §1
# CP329 = experiment: as above; settings: P. falciparum in erythrocytes, SYBR Green DNA, 72 h; series mostly up to 12.8 µM
# Procedure, shortened: as §1
# FAB9 = experiment: as above; settings: P. falciparum in erythrocytes, SYBR Green DNA, 72 h; series mostly up to 12.8 µM
# Procedure, shortened: as §1
# PC49 = experiment: as above; settings: P. falciparum in erythrocytes, SYBR Green DNA, 72 h; series mostly up to 12.8 µM
# Procedure, shortened: as §1
# [9] = S16 Schwann cell viability assay (CellTiter-Glo assay) (AID 624031);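 also: native untransfected S16 rat Schwann cells; cellular ATP luminescence as a viability measure; nearly all actives have a fitted effect of over 70% in size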
# Procedure, shortened: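 Following overnight culture in 10% FBS DMEM, parental S16 rat Schwann cells are dosed for 24 h at 37 °C. Viability is read as CellTiter-Glo luminescence and expressed as % activity relative to DMSO (0%) and no-cell wells.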
# CP201 = experiment: qHTS profiling for inhibitors of Plasmodium falciparum proliferation (AID 504749); also: nearly all actives have a fitted effect of over 60% in size; also: potency is read from the fitted curve at half-maximal effect; settings: P. falciparum in erythrocytes, SYBR Green DNA, 72 h; series mostly up to 12.8 µM
# Procedure, shortened: as §1
# CP305 = experiment: as above; settings: P. falciparum in erythrocytes, SYBR Green DNA, 72 h; series mostly up to 12.8 µM
# Procedure, shortened: as §1
# JCK = experiment: as above; settings: P. falciparum in erythrocytes, SYBR Green DNA, 72 h; series mostly up to 12.8 µM
# Procedure, shortened: as §1
# [10] = measured here: cell count channel max response
# [11] = measured here: lipid channel max response
# Glucocorticoid receptor (Homo sapiens), sequence (P04150 whole entry, looked up, the tested form may be a part): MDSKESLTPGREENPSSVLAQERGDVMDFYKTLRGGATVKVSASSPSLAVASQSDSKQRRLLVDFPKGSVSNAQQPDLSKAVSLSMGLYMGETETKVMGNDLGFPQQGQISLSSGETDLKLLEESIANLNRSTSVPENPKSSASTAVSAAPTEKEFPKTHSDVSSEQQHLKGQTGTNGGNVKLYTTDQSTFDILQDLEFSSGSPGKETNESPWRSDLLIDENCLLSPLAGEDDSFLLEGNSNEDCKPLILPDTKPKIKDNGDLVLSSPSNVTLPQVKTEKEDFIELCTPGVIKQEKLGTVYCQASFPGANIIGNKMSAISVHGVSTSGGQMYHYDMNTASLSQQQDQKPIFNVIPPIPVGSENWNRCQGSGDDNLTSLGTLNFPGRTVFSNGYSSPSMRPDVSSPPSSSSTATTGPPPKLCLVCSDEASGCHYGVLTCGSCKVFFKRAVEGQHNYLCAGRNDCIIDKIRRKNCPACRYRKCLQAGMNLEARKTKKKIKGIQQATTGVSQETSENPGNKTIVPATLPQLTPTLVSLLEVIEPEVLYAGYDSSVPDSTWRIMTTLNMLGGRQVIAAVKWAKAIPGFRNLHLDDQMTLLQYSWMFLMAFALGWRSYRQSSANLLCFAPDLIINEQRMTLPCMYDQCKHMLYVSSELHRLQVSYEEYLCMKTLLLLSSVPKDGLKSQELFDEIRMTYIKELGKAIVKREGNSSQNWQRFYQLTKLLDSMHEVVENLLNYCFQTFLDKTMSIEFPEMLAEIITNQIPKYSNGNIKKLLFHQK
# 3',5'-cyclic-AMP phosphodiesterase 4B (Homo sapiens), sequence (Q07343 whole entry, looked up): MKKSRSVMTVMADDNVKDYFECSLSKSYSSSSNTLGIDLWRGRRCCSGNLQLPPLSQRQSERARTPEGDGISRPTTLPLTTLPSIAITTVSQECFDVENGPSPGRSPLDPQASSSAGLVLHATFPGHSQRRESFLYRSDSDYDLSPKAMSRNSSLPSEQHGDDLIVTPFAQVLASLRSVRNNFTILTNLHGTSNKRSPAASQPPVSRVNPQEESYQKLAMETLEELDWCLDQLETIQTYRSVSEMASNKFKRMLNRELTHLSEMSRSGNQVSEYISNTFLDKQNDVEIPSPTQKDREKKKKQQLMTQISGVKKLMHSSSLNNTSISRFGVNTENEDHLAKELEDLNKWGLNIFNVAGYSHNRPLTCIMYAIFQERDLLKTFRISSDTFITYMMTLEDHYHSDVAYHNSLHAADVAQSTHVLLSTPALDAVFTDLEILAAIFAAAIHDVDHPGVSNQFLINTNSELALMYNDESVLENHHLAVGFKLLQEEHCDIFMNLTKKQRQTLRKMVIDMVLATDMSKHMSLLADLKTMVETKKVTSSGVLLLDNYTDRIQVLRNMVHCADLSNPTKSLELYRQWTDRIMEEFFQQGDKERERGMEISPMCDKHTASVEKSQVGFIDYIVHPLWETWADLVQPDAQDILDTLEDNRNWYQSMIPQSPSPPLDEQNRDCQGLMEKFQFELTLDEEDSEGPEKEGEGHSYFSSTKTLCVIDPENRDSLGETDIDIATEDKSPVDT
# Ubiquitin carboxyl-terminal hydrolase 1 (Homo sapiens), sequence (O94782 whole entry, looked up): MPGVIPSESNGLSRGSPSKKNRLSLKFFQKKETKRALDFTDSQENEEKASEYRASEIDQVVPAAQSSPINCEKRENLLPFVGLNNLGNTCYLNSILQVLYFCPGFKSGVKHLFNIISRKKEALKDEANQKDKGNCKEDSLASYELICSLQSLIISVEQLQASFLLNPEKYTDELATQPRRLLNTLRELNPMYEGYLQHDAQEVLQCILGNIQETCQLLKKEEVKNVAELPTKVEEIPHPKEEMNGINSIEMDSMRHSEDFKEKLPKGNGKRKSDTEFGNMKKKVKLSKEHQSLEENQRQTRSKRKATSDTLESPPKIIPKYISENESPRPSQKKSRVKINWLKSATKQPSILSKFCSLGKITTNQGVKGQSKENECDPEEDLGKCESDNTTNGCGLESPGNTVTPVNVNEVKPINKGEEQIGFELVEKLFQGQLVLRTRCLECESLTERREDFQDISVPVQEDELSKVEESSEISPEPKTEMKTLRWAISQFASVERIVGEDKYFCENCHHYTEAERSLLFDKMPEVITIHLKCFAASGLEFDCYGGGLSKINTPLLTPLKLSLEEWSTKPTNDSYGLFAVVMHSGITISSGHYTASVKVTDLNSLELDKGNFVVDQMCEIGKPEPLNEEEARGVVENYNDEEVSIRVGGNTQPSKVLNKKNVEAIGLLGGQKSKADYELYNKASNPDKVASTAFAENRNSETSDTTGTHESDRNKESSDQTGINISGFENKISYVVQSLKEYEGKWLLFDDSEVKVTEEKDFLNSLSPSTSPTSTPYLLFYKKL
smiles,measurement,setting,value
CN1CCC[C@@H](CC2c3ccccc3Sc3ccccc32)C1,outcome,[1],inactive
same,Potency,[2],> 20.6 µM (inactive)
same,Potency,[3],> 20.6 µM (inactive)
same,Potency,[4],inactive
same,outcome,[5],inactive
same,"activity change, negative = inhibition",[6]; at 25.7 µM (top of the series),-5.3% (inactive)
same,max response,[6]; [10],-0.662%
same,max response,[6]; [11],-6.24%
same,Potency,[7],inactive
same,"activity, negative = inhibition",[8]; parasite line A,-16.3% (inactive)
same,Potency,CP192,inactive
same,Potency,CP262,inactive
same,Potency,CP269,inactive
same,Potency,CP315,inactive
same,Potency,CP325,inactive
same,Potency,CP329,inactive
same,Potency,FAB9,inactive
same,Potency,PC49,inactive
Cc1onc(-c2c(F)cccc2Cl)c1C(=O)N[C@H]1C(=O)N2[C@H]1SC(C)(C)[C@H]2C(=O)O,outcome,[1],inactive
same,Potency,[2],> 20.6 µM (inactive)
same,Potency,[3],> 20.6 µM (inactive)
same,outcome,[5],inactive
same,"activity change, negative = inhibition",[6]; at 25.7 µM (top of the series),-2.99% (inactive)
same,max response,[6]; [10],-8.13%
same,max response,[6]; [11],-7.5%
same,Potency,[7],inactive
C=C(C)[C@H]1CC[C@]2(C(=O)O)CC[C@]3(C)[C@@H](CC[C@H]4[C@@]5(C)CC[C@@H](O)C(C)(C)[C@@H]5CC[C@@]43C)[C@H]12,Potency,[2],> 20.6 µM (inactive)
same,Potency,[3],> 20.6 µM (inactive)
same,Potency,[4],inactive
same,"activity change, negative = inhibition",[6]; at 25.7 µM (top of the series),-9.82% (inactive)
same,max response,[6]; [10],-3%
same,max response,[6]; [11],-17.2%
same,Potency,[7],inactive
COc1cc2ccc(=O)oc2c(O)c1O,Potency,[2],> 46 µM (inactive)
same,Potency,[3],> 46 µM (inactive)
same,outcome,[5],inactive
same,"activity change, negative = inhibition",[6]; at 57.5 µM (top of the series),-4.51% (inactive)
same,max response,[6]; [10],13.9%
same,max response,[6]; [11],11.4%
CC1(C)S[C@@H]2[C@H](NC(=O)[C@@H](N)c3ccccc3)C(=O)N2[C@H]1C(=O)O[C@H]1OC(=O)c2ccccc21,Potency,[4],inactive
same,outcome,[5],inactive
same,"activity change, negative = inhibition",[6]; at 25.7 µM (top of the series),-2.68% (inactive)
same,max response,[6]; [10],-27.2%
same,max response,[6]; [11],-29.9%
same,outcome,[9],inactive
same,"activity, negative = inhibition",[8]; parasite line A,9.34% (inactive)
same,"activity, negative = inhibition",[8]; parasite line B,6.7% (inactive)
same,Potency,CP192,inactive
same,Potency,CP201,inactive
same,Potency,CP262,inactive
same,Potency,CP269,inactive
same,Potency,CP305,inactive
same,Potency,CP315,inactive
same,Potency,CP325,inactive
same,Potency,CP329,inactive
same,Potency,FAB9,inactive
same,Potency,JCK,inactive
same,Potency,PC49,inactive
COc1cc(N)c(Cl)cc1C(=O)N[C@H]1CCN(CCCOc2ccc(F)cc2)C[C@H]1OC,outcome,[1],inactive
same,Potency,[2],> 20.6 µM (inactive)
same,Potency,[3],> 20.6 µM (inactive)
same,Potency,[4],inactive
same,outcome,[5],inactive
same,"activity change, negative = inhibition",[6]; at 25.7 µM (top of the series),2.27% (inactive)
same,max response,[6]; [10],-1.69%
same,max response,[6]; [11],0.873%
same,outcome,[9],inactive
same,Potency,[8]; parasite line A,3.55 µM (active)
same,Potency,CP192,inactive
same,Potency,CP262,3.61 µM (active)
same,Potency,CP315,inactive
same,Potency,FAB9,inactive
same,Potency,JCK,inactive
same,Potency,PC49,inactive
Cc1noc(C)c1-c1nc(Nc2ccncc2)c2ccccc2n1,outcome,[1],inactive
same,Potency,[2],> 46 µM (inactive)
same,Potency,[3],> 46 µM (inactive)
same,Potency,[4],inactive
same,"activity change, negative = inhibition",[6]; at 57.5 µM (top of the series),-8.29% (inactive)
same,max response,[6]; [10],-5.56%
same,max response,[6]; [11],-10.6%
CO[C@@H]1CC[C@@]2(C)[C@@H](CC[C@@]3(C)[C@H]2CC=C2[C@H]4CC(C)(C)[C@H](O)[C@@H](OC(C)=O)[C@]4(CO)[C@H](O)C[C@]23C)[C@@]1(C)CO (tested in a mixture with another compound),Potency,[2],> 20.6 µM (inactive)
same,Potency,[3],> 20.6 µM (inactive)
same,Potency,[4],inactive
same,outcome,[5],inactive
same,"activity change, negative = inhibition",[6]; at 25.7 µM (top of the series),0.0322% (inactive)
same,max response,[6]; [10],6.28%
same,max response,[6]; [11],7.61%
CCOC(=O)O[C@]1(C(=O)COC(=O)CC)CC[C@@H]2[C@@H]3CCC4=CC(=O)C=C[C@@]4(C)[C@H]3[C@H](O)C[C@]21C,outcome,[1],inactive
same,Potency,[2],0.00356 µM (active)
same,Potency,[4],inactive
same,outcome,[5],inactive
same,"activity change, negative = inhibition",[6]; at 25.7 µM (top of the series),-3.74% (inactive)
same,max response,[6]; [10],-6.91%
same,max response,[6]; [11],-11.8%
same,Potency,[7],inactive
same,outcome,[9],inactive
same,"activity, negative = inhibition",[8]; parasite line A,4.34% (inactive)
same,"activity, negative = inhibition",[8]; parasite line B,0.379% (inactive)
same,Potency,CP192,inactive
same,Potency,CP201,inactive
same,Potency,CP262,inactive
same,Potency,CP269,inactive
same,Potency,CP305,inactive
same,Potency,CP315,inactive
same,Potency,CP325,inactive
same,Potency,CP329,inactive
same,Potency,FAB9,inactive
same,Potency,JCK,inactive
same,Potency,PC49,inactive
CNCCC=C1c2ccccc2C=Cc2ccccc21,outcome,[1],inactive
same,Potency,[2],> 20.6 µM (inactive)
same,Potency,[3],> 20.6 µM (inactive)
same,Potency,[4],inactive
same,"activity change, negative = inhibition",[6]; at 25.7 µM (top of the series),-3.6% (inactive)
same,max response,[6]; [10],-2.2%
same,max response,[6]; [11],-8.1%
same,Potency,[7],inactive
O=c1cc(-c2cccc(O)c2)oc2cc(O)ccc12,Potency,[2],> 46 µM (inactive)
same,Potency,[3],> 46 µM (inactive)
same,outcome,[5],inactive
same,"activity change, negative = inhibition",[6]; at 57.5 µM (top of the series),8.05% (inactive)
same,max response,[6]; [10],22.9%
same,max response,[6]; [11],28%
C[C@@H](C(=O)O)c1ccc(C(=O)c2ccccc2)s1,outcome,[1],inactive
same,Potency,[4],inactive
same,outcome,[5],inactive
same,"activity change, negative = inhibition",[6]; at 25.7 µM (top of the series),-0.119% (inactive)
same,max response,[6]; [10],1.62%
same,max response,[6]; [11],2.32%
same,Potency,[7],inactive
same,outcome,[9],inactive
same,"activity, negative = inhibition",[8]; parasite line A,5.2% (inactive)
same,"activity, negative = inhibition",[8]; parasite line B,16.9% (inactive)
same,Potency,CP192,inactive
same,Potency,CP201,inactive
same,Potency,CP262,inactive
same,Potency,CP269,inactive
same,Potency,CP305,inactive
same,Potency,CP315,inactive
same,Potency,CP325,inactive
same,Potency,CP329,inactive
same,Potency,FAB9,inactive
same,Potency,JCK,inactive
same,Potency,PC49,inactive
O=c1[nH]c(=O)n([C@@H]2C[C@H](O)[C@H](CO)O2)cc1C(F)(F)F,outcome,[1],inactive
same,Potency,[2],> 20.6 µM (inactive)
same,Potency,[3],> 20.6 µM (inactive)
same,Potency,[4],inactive
same,"activity change, negative = inhibition",[6]; at 25.7 µM (top of the series),-0.507% (inactive)
same,max response,[6]; [10],-7.04%
same,max response,[6]; [11],-7.97%
same,Potency,[7],inactive
NS(=O)(=O)c1cc2c(cc1C(F)(F)F)N[C@H](Cc1ccccc1)NS2(=O)=O,outcome,[1],inactive
same,Potency,[4],inactive
same,outcome,[5],inactive
same,"activity change, negative = inhibition",[6]; at 25.7 µM (top of the series),1.42% (inactive)
same,max response,[6]; [10],-8.69%
same,max response,[6]; [11],-8.81%
same,outcome,[9],inactive
same,"activity, negative = inhibition",[8]; parasite line A,-1.91% (inactive)
same,Potency,CP192,inactive
same,Potency,CP201,inactive
same,Potency,CP262,inactive
same,Potency,CP269,inactive
same,Potency,CP305,inactive
same,Potency,CP315,inactive
same,Potency,CP325,inactive
same,Potency,CP329,inactive
same,Potency,FAB9,inactive
same,Potency,JCK,inactive
same,Potency,PC49,inactive
